Source: PubChem (The Scripps Research Institute Molecular Screening Center)
Shown are actives, neighbours in structure and some others; about 4.1% of the full set was active somewhere.
hgDAF12 agonist = hgDAF-12 agonism, primary luciferase screen; HEK293 GAL4-hgDAF12 UAS-luciferase reporter, agonist luminescence; normalized to butyrate control; activation, % at 6.8 µM; actives 1.8% (n = 370,000);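 active means activation above a cutoff set at the mean of all screened compounds plus 3 SD, cut at about 10% in these data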;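 further: 0% = DMSO wells and 100% = sodium butyrate wells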
hcDAF-12 act = activates DAF-12 receptor from parasite H. contortus; HEK293 hcDAF-12 lit1-tk-luc reporter, luminescence; 0% DMSO, 100% Δ7-dafachronic acid; activation, % at 6.8 µM; actives 1.4% (n = 370,000); AID 652067;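 active means activation above the mean of all tested compounds plus 3 SD, cut at about 5.5% in these data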;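 further: 100% = response to 3 µM Δ7-dafachronic acid high control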
DAX1 inh-1 = NR0B1 (DAX1) inhibition; P51843; HEK293 Gal4-DAX1 luciferase reporter, luminescence; inhibition, % at 6.75 µM; actives 0.99% (n = 340,000); AID 504766;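 active means inhibition above the mean over all tested compounds plus 3 SD, cut at about 4.2% in these data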;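 further: 0% = DAX1-transfected cells with DMSO and 100% = empty-vector control cells with DMSO; inhibition shows as a rise in luminescence from relieved DAX1 repression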
Target sequence (P51843 207-470 limits assumed): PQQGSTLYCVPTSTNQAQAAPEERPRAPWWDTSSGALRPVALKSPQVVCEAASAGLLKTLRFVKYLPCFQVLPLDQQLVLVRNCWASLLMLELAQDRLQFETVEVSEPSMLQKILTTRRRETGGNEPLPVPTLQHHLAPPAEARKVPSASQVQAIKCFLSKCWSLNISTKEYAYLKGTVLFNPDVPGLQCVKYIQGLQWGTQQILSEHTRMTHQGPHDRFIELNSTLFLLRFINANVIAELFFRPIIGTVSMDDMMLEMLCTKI
ssDAF12 agonist = activates DAF-12 receptor from parasite S. stercoralis | HEK293 ssDAF-12/GRIP1 lit1-tk-luc reporter, luminescence; % of 3 µM dafachronic acid response | activation, % at 6.8 µM | actives 1% (n = 370,000) | AID 652126;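 active means activation above the mean over all tested compounds plus 3 SD, cut at about 0.9% in these data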;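 further: 0% = DMSO-only wells and 100% = 3 µM delta7-dafachronic acid wells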
DAX1 inh-2 = inhibitors of DAX1 repression of SF-1 activated StAR promoter; actives 1.1% (n = 370,000); inhibition, % at 6.8 µM; HEK293T StAR-luciferase reporter, SF-1/DAX-1 repression relief;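 active means inhibition above the mean over all tested compounds plus 3 SD, cut at about 3.6% in these data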;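 further: 0% = DAX-1 cells with DMSO and 100% = cells lacking DAX-1 with DMSO; higher inhibition means more luminescence from relief of DAX-1 repression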
Starred values were filed as active, the others as inactive; . = no result given.

SMILES	hgDAF12 agonist	hcDAF-12 act	DAX1 inh-1	ssDAF12 agonist	DAX1 inh-2
COc1cc(SC)ccc1C(=O)Nc1ccc(C)cc1C	10	0	3	0	2
O=C(OC12CCCN(C1)/C(=C/c1ccncc1)C2)c1cccc(F)c1 (stereo unspecified)	-5	-4	.	-1	-3
CCC(=O)NNc1nc2c(F)cc(F)cc2s1	5	1	3	1.1*	0
Cc1ccc2nc3c(c(N)c2c1)CCN3C	7	6.2*	4	0	0
O=c1[nH]c(/C=C/c2ccccc2F)nc2ccccc12	11*	5	0	0	0
O=C(COc1ccc(Br)cc1Cl)NC(=O)NC1CCCC1	10	2	1	0	2
O=C(NN1C(=O)C2C3C=CC(C4CC34)C2C1=O)c1ccccc1Cl (stereo unspecified)	5	-2	5.1*	-1	0
CC(C)(C)OC(=O)C1[C@H](O)C=CC[C@H]1S(=O)c1ccccc1 (stereo partly specified)	-2	0	.	-1	.
O=C(O)Cn1nc(-c2ccccc2)cc1-c1ccccc1	2	3	3	-1	0
c1ccc(CCCNc2ncnc3nc[nH]c23)cc1	4	-2	1	-1	0
CN(CCCNC(=O)CSc1cc(=O)n(C)c2cc(Cl)ccc12)Cc1ccccc1	-1	-1	0	-1	0
O=C(c1cc2cc(Br)ccc2[nH]1)N1CCc2ccccc21	4	4	1	1	0
CCc1nnc(NC(=O)c2nc(Cl)ccc2Cl)s1	-1	2	0	-1	1
O=S(=O)(c1ccc(Cl)s1)N1CCC(c2cn3ccccc3n2)CC1	-1	-2	.	-1	0
CSc1ccccc1OCc1cc(C(=O)N(C)Cc2ccc(C)o2)no1	6	2	1	-1	2
Cc1ccc(NC(=O)C2CCN(S(=O)(=O)c3cccnc3)CC2)cc1C	-3	-2	0	-1	-1
CCc1c(C(=O)Nc2cc(C)ccc2OC)[nH]c(C)c1C(C)=O	1	5.6*	0	0	-1
Cc1ccc(S(=O)(=O)N2CCCCC2)cc1NC(=O)COC(=O)c1c(F)cccc1F	2	-1	0	0	0
COc1cccc(CSc2nnc(-c3ccco3)n2C)c1	1	1	5.2*	-1	0
CCCCOCCCNC(=O)C[C@H]1C[C@@]2(C(=O)OC)C(=C[C@H](C(C)(C)C)O[C@@H]2C)N(Cc2ccco2)C1=O	0	-3	.	-2	-1
Nc1c(C(=O)CSc2nc3ccccc3o2)c(=O)[nH]c(=O)n1C1CC1	-6	-2	-2	-1	4.4*
CCn1cc(Br)c(C(=O)Nc2ccc(F)c(Cl)c2)n1	10	3	2	1.7*	0
O=C(COc1ccc(Cl)cc1Cl)NC(=O)N1CCCCC1	12*	2	2	0	2
COc1ccc(CCNC(=O)CN2C(=O)C(=O)N(C3CCCC3)C2=O)cc1OC	1	0	0	1.3*	1
Cc1onc(-c2ccccc2)c1C(=O)NNC(=O)c1ccccc1O	4	1	2	-1	-2
SMILES	hgDAF12 agonist	hcDAF-12 act	DAX1 inh-1	ssDAF12 agonist	DAX1 inh-2
Cn1c(-c2ccsc2)c(-c2cccs2)c2cc(-c3ccc4cc[nH]c4c3)ccc21	1	0	2	-1	0
COc1cccc(C(=O)N[C@H](C(=O)N2CCC[C@H]2C(=O)NC2CCCC2)c2ccccc2)c1	-2	3	.	-1	-1
CCOc1cccc(C=NNc2nc(=O)cc(C(=O)OC)s2)c1O	0	0	.	-1	-1
Cc1occc1C(=O)Nc1ccc2c(c1)OCO2	6	1	1	0	1
Cc1nc(NC(=O)c2ccc(Br)o2)ccc1Br	5	4	0	0	4.0*
COc1ccc(-c2cc3ccccc3oc2=O)cc1	13*	5	2	0	2
Cc1cc(N2CCCCC2C)nc(-c2ccccc2O)n1 (stereo unspecified)	2	0	4.4*	-1	0
CCOc1ccc(C(=O)CCC(=O)NCC(=O)Nc2c(C)cccc2C)cc1	-2	-1	1	-1	0
CC(C)[C@H](NC(N)=O)C(=O)NNC(=O)COc1cccc(C(F)(F)F)c1	0	-1	6.5*	-2	1
O=C(Cn1nnc(-c2ccccc2Cl)n1)N1CCCCC1	7	0	4.6*	0	1
OC1COC(c2ccccc2)OC1C1OC(c2ccccc2)OCC1O (stereo unspecified)	1	0	4.9*	-2	-1
C/C(=N/NC(=O)c1ccccc1)C(=O)O	-1	1	0	-1	1
COc1ccccc1NC(=S)OCCN1CCCC12CCC(c1ccccc1)CC2 (stereo unspecified)	-7	-3	.	-1	.
COc1ccc(-c2c(C)nc3c(-c4ccc(F)cc4)cnn3c2N)cc1	7	0	5.2*	0	0
Nc1ccc(-c2nc3cc(N)ccc3o2)cc1	11*	4	1	-1	2
O=C(O)/C=C/C(=O)Nc1ccc(-n2nccc2C(F)(F)F)cc1	2	1	4.2*	-1	0
CC(NC(=O)CCc1nnc(C2(c3ccc(Cl)cc3)CCC2)o1)C1CC1 (stereo unspecified)	3	0	4.4*	0	0
c1ccc(COc2ccc(OCCn3cncn3)cc2)cc1	13*	4	1	0	3
CCCC(=O)Nc1ccc(C#Cc2ccccc2)cc1	12*	-1	1	-1	2
O=[N+]([O-])c1ccc(Nc2nc(N3CCOCC3)nc(N3CCOCC3)n2)cc1	0	0	0	1.1*	0
Cc1ccc(-c2nc3sc(C#N)c(N)n3c(=O)c2C#N)cc1	9	3	4.8*	0	0
O=C(/C=C/c1ccc(F)cc1)NCCC1=CCCCC1	9	2	0	-1	1
Cc1ccc(OCCCC(=O)Nc2nc3ccccc3[nH]2)cc1	1	-1	0	-1	0
N#C/C(=N\Nc1ccc(F)cc1)C(=O)C1CC1	0	0	.	-1	0
